Source: PubChem
This is a sample that favours compounds with a hit; in the whole collection about 27% have one here.
CYP2C9 inhib: human CYP2C9 inhibition; P11712; CYP2C9 Supersomes, luciferin-H conversion, luminescence; inhibition, % at 5 µM; 96,000 tested, 20% active; AID 777;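 active means blocking of liver enzyme CYP2C9 beyond about 50% at 5 µM, limit read from the data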
CYP2C9 activ: increases human cytochrome P450 2C9 activity; recombinant CYP2C9, luciferin-H conversion, luminescence; stronger effect = higher value; factor 1 = untreated enzyme, 0 = blocked; P11712; activation factor at 5 µM; 96,000 tested, 1.4% active;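 active means activation factor of 2 or more for CYP2C9 at a 5 µM dose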;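 further: 0 = sulfaphenazole-blocked wells and 1 = vehicle-only wells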
CYP2C19 act: cytochrome P450 2C19 (human) activation | AID 1025 | activation factor at 5 µM | 96,000 tested, under 10 active | recombinant CYP2C19, luciferin-H EGE luminescence; stronger effect = higher value; 0 = fully inhibited enzyme, 1 = untreated enzyme;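 active means activation factor of at least 2 at 5 µM in the primary screen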;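 further: 0 = wells with 2.5 mM tranylcypromine and 1 = vehicle-only wells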
Target sequence (P33261 whole entry, looked up): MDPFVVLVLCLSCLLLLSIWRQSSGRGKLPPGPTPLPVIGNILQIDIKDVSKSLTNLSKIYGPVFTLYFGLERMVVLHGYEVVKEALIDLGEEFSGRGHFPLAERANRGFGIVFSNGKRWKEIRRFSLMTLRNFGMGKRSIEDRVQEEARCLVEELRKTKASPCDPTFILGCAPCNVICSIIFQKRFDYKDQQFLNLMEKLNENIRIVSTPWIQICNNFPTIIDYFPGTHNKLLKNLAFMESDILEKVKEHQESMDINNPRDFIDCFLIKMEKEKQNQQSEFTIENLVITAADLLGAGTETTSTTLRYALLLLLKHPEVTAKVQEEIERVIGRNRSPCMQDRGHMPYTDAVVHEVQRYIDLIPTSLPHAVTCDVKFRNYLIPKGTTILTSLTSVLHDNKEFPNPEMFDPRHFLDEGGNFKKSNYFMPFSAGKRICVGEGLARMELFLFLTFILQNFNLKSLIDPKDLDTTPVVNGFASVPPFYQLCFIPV
Cav3 T inh: human Cav3.2 channel inhibition, primary screen. O95180. Cav3.2-expressing cells, Fluo-4 calcium fluorescence FDSS; stronger effect = lower value. B-score at 10 µM. 100,000 tested, 4% active;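 active means single-dose well whose peak fluorescence ratio is a statistical outlier from its plate by either plate-standardised score or position-corrected B-score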
CYP2C19 inh: blocks human cytochrome P450 2C19 | CYP2C19 Supersomes, luciferin-H EGE luminescence, 30 min | inhibition, % at 5 µM | 96,000 tested, 21% active | AID 778;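 active means CYP2C19 inhibition above a set limit at 5 µM in the primary screen, cut at about 50% in these data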;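 further: plate controls were negative control wells for no effect and 2.5 mM tranylcypromine positive control for full effect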
Active calls of the source: *; · = no result shown.

SMILES | CYP2C9 inhib | CYP2C9 activ | CYP2C19 act | Cav3 T inh | CYP2C19 inh
CCOC(=O)c1[nH]c(=O)[nH]c1COC(=O)c1cc2ccccc2o1 | 57.0* | 0.4 | 0.9 | -0.0415 | 12.5
C=C1CN(Cc2ccccc2)S(=O)(=O)c2ccccc21 | · | · | · | -2.32 | ·
O=C(Nc1ccc2c(c1)OCO2)C1CCCN1C(=O)NCc1ccccc1 (configuration not stated) | 72.0* | 0.3 | 0 | 0.256 | 97.2*
CCOc1ccccc1NC1=CC(=O)CC(c2ccccc2)C1 (configuration not stated) | 7.0 | 0.9 | 0.5 | -2.31 | 49.5
CC1CN(c2nc3ccccn3c(=O)c2/C=C(\C#N)S(=O)(=O)c2ccccc2)CC(C)O1 (configuration not stated) | 83.9* | 0.2 | 0.2 | 1.22 | 84.6*
O=C1C(c2ccncc2)=C(O)c2ccccc21 | 92.4* | 0.1 | 0.5 | · | 49.7
Cc1ccccc1NC(=O)C(NS(=O)(=O)c1ccc2c(c1)c(=O)n(C)c(=O)n2C)c1ccccc1 (configuration not stated) | 17.1 | 0.8 | 0.9 | 1.34 | 9.8
Cc1c(C(N)=O)sc2ncn(CC(=O)OC(C)C)c(=O)c12 | 7.9 | 0.9 | 1 | -0.0289 | 3.8
Cc1cc(/C=N\NC(=O)c2cccs2)c(C)n1-c1ccc2ncccc2c1 | 45.1 | 0.5 | 0.8 | -2.11 | 15.9
CC(C)(C)c1csc(NC(=O)c2ccc3nccnc3c2)n1 | 33.7 | 0.7 | 0.9 | -1.69 | 9.8
O=C1C(Cc2ccccc2)NC(=S)N1c1ccccc1 (configuration not stated) | 20.2 | 0.8 | 0.5 | 0.223 | 47.6
COc1cccc2c(=O)n(CC(=O)Nc3cccc(F)c3)ccc12 | 16.8 | 0.8 | 0.6 | 0.87 | 40.7
Cc1cc(C)cc(N2C(=O)CC(N(C(=O)c3ccco3)c3cc(C)cc(C)c3)C2=O)c1 (configuration not stated) | 61.6* | 0.4 | 0.6 | -0.126 | 43.5
Cc1noc2ncnc(Sc3ccccc3Cl)c12 | 68.2* | 0.3 | 0 | -0.137 | 100.0*
O=C(COC(=O)C1c2ccccc2Oc2ccccc21)NC1CCS(=O)(=O)C1 (configuration not stated) | -26.0 | 1.3 | 0.7 | 0.0287 | 31.8
CCCCNC(=O)c1onc(CSc2cccc3ccccc23)c1C(=O)O | 96.8* | 0 | 0.4 | -3.1* | 57.7*
Cc1cnn(-c2ccc3nnc(-c4ccc(Cl)cc4)n3n2)c1 | 27.9 | 0.7 | 0.8 | 1.36 | 19.3
CCN(CC)S(=O)(=O)c1ccc(NC2c3ccccc3C(=O)N2Cc2ccco2)cc1 (configuration not stated) | 92.2* | 0.1 | 0.6 | -2.91 | 41.1
CN(C)CCCn1c(NC(=O)C2CCCCC2)nc2ccccc21 | -18.9 | 1.2 | 1.2 | -3.59* | -15.2
Cc1cccc(Nc2nc(N)nc(CN3CCN(c4ccccc4F)CC3)n2)c1 | · | · | · | -4.93* | ·
NC(=O)CSc1nc(-c2ccccc2)c(-c2ccccc2)o1 | · | · | · | 0.00246 | ·
N#CC(c1ccc(Cl)cc1)c1nc2ccccc2nc1C(F)(F)F (configuration not stated) | 26.4 | 0.7 | 0.5 | -1.48 | 52.0*
CCOc1ccc2nc(NS(=O)(=O)Cc3ccccc3)sc2c1 | 96.2* | 0 | 0.2 | -1.93 | 76.8*
CCc1ccc2[nH]c(=O)c(C(c3nnnn3CCOC)N3CCN(c4ccccc4F)CC3)cc2c1 (configuration not stated) | 17.3 | 0.8 | 0.5 | -1.82 | 53.8*
COc1cc(OC)cc(-c2nnc(SCC(=O)N(C(C)C)C(C)C)o2)c1 | -133.2 | 2.3* | 0.3 | -1.91 | 72.0*
SMILES | CYP2C9 inhib | CYP2C9 activ | CYP2C19 act | Cav3 T inh | CYP2C19 inh
C/C(NCCCn1ccnc1)=C(\C#N)C(N)=O | -2.3 | 1 | 0.9 | 0.00479 | 10.4
CCOc1cc(NC(=O)c2ccco2)c(OCC)cc1NC(=O)CCc1ccc(OC)cc1 | -10.4 | 1.1 | 1.1 | · | -11.3
Cc1cccc(OCCCC(=O)Nc2ccc(N3CCCCC3)cc2)c1C | 8.5 | 0.9 | 1 | 0.35 | -1.3
COc1ccc(NC(=O)C(CCSC)N2C(=O)c3ccccc3C2=O)cc1 (configuration not stated) | -17.7 | 1.2 | 1.4 | 0.00781 | -37.5
O=C(NCc1cccs1)C(Cc1ccccc1)n1cccc1 (configuration not stated) | 56.8* | 0.4 | 0.4 | -0.557 | 63.8*
O=C(C1CCCN(S(=O)(=O)c2ccc(F)cc2)C1)N(Cc1cccs1)C1CC1 (configuration not stated) | 72.7* | 0.3 | 0.1 | -4.08* | 94.6*
Cc1cc(C(=O)COC(=O)C2=NNC(=O)CC2)c(C)n1-c1cccc(C(F)(F)F)c1 | 81.0* | 0.2 | 0.2 | 0.232 | 78.4*
CCOc1ccc(NC(=O)CSc2nnc(C34CC5CC(CC(C5)C3)C4)n2C)cc1 | 43.0 | 0.6 | 0.8 | 0.114 | 23.2
Cn1c(=O)n(CCCOc2ccc(Br)cc2)c2ccccc21 | 7.9 | 0.9 | 0.3 | -4.45 | 70.5*
CCOC(=O)C1=C(C)N(CCCC(=O)O)C(=O)NC1c1ccccc1Cl (configuration not stated) | · | · | · | 0.506 | ·
COc1ccc(NC(=O)CSc2nncn2C)c([N+](=O)[O-])c1 | 7.0 | 0.9 | 1 | 0.954 | 1.1
CC(C)OC(=O)CCC(=O)Nc1nc2ccccc2s1 | 66.4* | 0.3 | 0.2 | -1.45 | 81.1*
CC(C)(C)/C(O)=C(/C#N)c1nc2ccccc2[nH]1 | 63.5* | 0.4 | 0.6 | · | 39.1
CCCCC(=O)Nc1ccc(C(=O)N2CCN(c3ccccc3OC)CC2)cc1 | 77.4* | 0.2 | 0.4 | · | 57.2*
O=S(=O)(c1ccccc1C(F)(F)F)N1CCC(n2cnc3ccccc32)CC1 | 70.6* | 0.3 | 0.1 | -0.86 | 88.1*
CC1(C)NC(=O)N(CC(O)COC2CCCCC2)C1=O (configuration not stated) | 42.5 | 0.6 | 0.2 | · | 82.4*
C=C1CCN([C@@H](CC(C)C)C(=O)N2CCOCC2)S(=O)(=O)c2ccccc21 | · | · | · | 2.15 | ·
CCCc1[nH]nc2c1C(c1ccc(OC)c(Cn3nnc4ccccc43)c1)C(C#N)=C(N)O2 (configuration not stated) | 62.5* | 0.4 | 0.6 | -1.15 | 43.1
C=CCn1c(SCC(=O)NCc2ccc3c(c2)OCO3)nnc1C1COc2ccccc2O1 (configuration not stated) | 52.8* | 0.5 | 0.4 | -3.32 | 64.7*
Cn1c(=O)n(C)c2cc(NC(=O)CSc3nnc(-c4ccccc4O)n3-c3ccccc3)ccc21 | 24.8 | 0.8 | 0.9 | 0.0214 | 6.5
O=C(OCCN=C1NS(=O)(=O)c2ccccc21)C1CC(=O)N(c2ccc3ccccc3c2)C1 (configuration not stated) | -33.9 | 1.3 | 0.7 | 0.00715 | 31.2
O=S(=O)(c1ccc(Cl)cc1)N1CCn2c1nc1ccccc12 | -4.0 | 1 | 0.7 | 0.131 | 29.7
O=C(Nc1cccc(-c2cn3ccccc3n2)c1)c1cc2ccccc2oc1=O | 42.0 | 0.6 | 0.6 | 0.67 | 39.3
COc1cccc(NC(=O)Nc2cccs2)c1 | · | · | · | -0.884 | ·
CC(C(=O)Nc1nc2ccccc2[nH]1)N1C(=O)C2CC=CCC2C1=O (configuration not stated) | 33.7 | 0.7 | 0.9 | 0.244 | 13.7
CCOC(=O)Nc1cccc(Nc2ccccc2)c1 | 75.3* | 0.2 | 0.2 | -1.23 | 79.4*
CC1=CC(C)(C)Nc2ccc(OC(=O)c3ccco3)cc21 | -45.6 | 1.5 | 0.2 | 0.0669 | 78.0*
COc1ccccc1C1C(C#N)=C(N)N(c2cccnc2)C2=C1C(=O)CC(C)(C)C2 (configuration not stated) | · | · | · | 2.2 | ·
CCC(C)(C)n1nnnc1C(C(C)C)N(Cc1ccco1)Cc1cc2cc3c(cc2[nH]c1=O)OCO3 (configuration not stated) | -1.4 | 1 | 0.7 | -1.43 | 32.9
O=C(NC(Cc1ccccc1)C(=O)NCc1ccccn1)c1ccco1 (configuration not stated) | 6.8 | 0.9 | 0.7 | 0.0902 | 25.7
